Source: PubChem (several laboratories)
This is a sample that favours compounds with a hit; in the whole collection about 2.5% have one here.
Mcl1-Bid inh = Mcl-1/Bid interaction inhibition; Q07820; TR-FRET Mcl-1/Bid-Dy647 peptide binding, 1536-well; inhibition, % at 21.7 µM; hit rate 0.97% among 220,000;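 active means compounds that cut the binding signal by more than half at the single screening dose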;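 further: His-tagged Mcl-1 with europium anti-His antibody binding Bid BH3 peptide; 0% = Mcl-1 plus peptide wells and 100% = peptide-only wells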
Target sequence (Q07820 whole entry, looked up): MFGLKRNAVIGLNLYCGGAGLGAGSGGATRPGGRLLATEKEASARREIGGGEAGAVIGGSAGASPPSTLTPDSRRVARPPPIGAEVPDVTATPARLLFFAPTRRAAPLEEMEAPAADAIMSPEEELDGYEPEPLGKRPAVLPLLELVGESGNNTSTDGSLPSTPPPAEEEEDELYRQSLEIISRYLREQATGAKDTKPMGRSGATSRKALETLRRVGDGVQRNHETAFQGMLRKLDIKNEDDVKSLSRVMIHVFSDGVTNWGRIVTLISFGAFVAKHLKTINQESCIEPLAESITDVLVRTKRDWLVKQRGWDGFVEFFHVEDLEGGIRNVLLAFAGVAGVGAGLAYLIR
MCL1-BIM inh = MCL1-BIM-BH3 interaction inhibition (human); Q07820; AID 2057; hit rate 0.68% among 320,000; inhibition, % at 10.9 µM; GST-MCL1 / FITC-Bim-BH3 fluorescence polarization;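 active means inhibition above the mean inhibition of all tested compounds plus 3 SD, set per campaign, cut at about 40% in these data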;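 further: 0% = DMSO wells and 100% = unlabeled Bim-BH3 peptide control; higher means more loss of mP so more displacement of Bim peptide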
Mcl1 Noxa PPI = Mcl-1/Noxa interaction inhibition; Q07820; TR-FRET Mcl-1/Noxa peptide binding, 2 h; hit rate 1.5% among 220,000; inhibition, % at 21.7 µM; AID 1022;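 active means compounds that cut the protein-peptide binding signal by more than 50% relative to plate controls in a single-dose test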;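 further: His-tagged Mcl-1 with rhodamine Noxa BH3 peptide and terbium anti-His antibody; 0% = Mcl-1 plus Noxa peptide wells and 100% = peptide-only wells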
Bim-Mcl-1 = disrupts Bim peptide binding to human Mcl-1; Bead-based flow cytometry, Bim peptide-Mcl-1 binding; inhibition, % at 10 µM; hit rate 0.1% among 190,000; AID 1009; in the data active means inhibition above about 40%;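 further: 0% = no compound tracer wells and 100% = peptide blocker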
14-3-3 Bad PPI = disrupts binding of bovine 14-3-3 zeta to phospho-Bad peptide. P63103. TR-FRET 14-3-3zeta/Dy647-pBad peptide displacement, 1 h. inhibition, % at 21.7 µM. hit rate 0.71% among 220,000;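 active means inhibition above about 70%, limit read from the data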;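 further: 0% = full 14-3-3 plus peptide FRET controls and 100% = background without 14-3-3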
Target sequence (P63103 whole entry, looked up): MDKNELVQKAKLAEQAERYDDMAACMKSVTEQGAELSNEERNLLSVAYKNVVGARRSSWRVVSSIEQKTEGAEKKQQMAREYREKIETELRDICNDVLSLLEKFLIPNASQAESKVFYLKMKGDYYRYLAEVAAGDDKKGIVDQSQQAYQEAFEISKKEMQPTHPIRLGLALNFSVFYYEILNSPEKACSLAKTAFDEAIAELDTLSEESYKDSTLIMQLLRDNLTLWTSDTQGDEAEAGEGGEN
BCLXL inh confirm = counter-screen for MCL1 inhibitors: confirmation of human Bcl-xL inhibitors; AID 2166; inhibition, % at 10.9 µM; hit rate 54% among 1,700; shares compounds with MCL1-BIM inh; GST-Bcl-xL / FITC-Bim BH3 peptide FP binding;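 active means inhibition above a cutoff equal to the mean inhibition of all tested compounds plus 3 SD, cut at about 30% in these data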;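 further: 0% = DMSO wells and 100% = unlabeled Bim BH3 control peptide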
MCL1 inh confirm = MCL1-BIM-BH3 interaction inhibition, confirmation | shares compounds with MCL1-BIM inh | GST-MCL1 / FITC-Bim-BH3 fluorescence polarization | inhibition, % at 10.9 µM | hit rate 61% among 1,700 | AID 2168;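 active means inhibition above the average of all tested compounds plus 3 SD, cut at about 40% in these data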;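 further: 0% = DMSO wells and 100% = unlabeled Bim-BH3 control peptide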
Starred values were filed as active, the others as inactive; / = no result given; + = active, no number; ! = not confirmed by another sample.

SMILES	Mcl1-Bid inh	MCL1-BIM inh	Mcl1 Noxa PPI	Bim-Mcl-1	14-3-3 Bad PPI	BCLXL inh confirm	MCL1 inh confirm
CCCCN(C(=O)CN1CC(C)OC(C)C1)c1c(N)n(CC(C)C)c(=O)[nH]c1=O (configuration not stated)	-16.9	-17.7	18.5	-4.0	-3.5	/	/
COc1ccc(NC(=S)N2CCN(c3ccccn3)CC2)cc1	-35.4	10.8	9.1	-1.0	-26.4	/	/
CCc1ccc2nc(N(CCCN(C)C)C(=O)c3ccc(S(=O)(=O)N4CCCC4)cc3)sc2c1	/	43.6*	/	/	/	10.3	9.5
CCOC(=O)c1ccc(NC(=S)NCCc2ccccc2F)cc1	12.2	1.0	19.5	2.0	-9.2	/	/
CCc1cc[n+](-c2nc([O-])sc2C=O)cc1	-34.8	135.8*	-1.8	-1.0	-7.3	82.8*	119.1*
CCOc1ccccc1C(=O)Nc1ccc2nc(N3CCN(c4ncccn4)CC3)cc(C)c2c1	/	3.2	/	/	/	/	/
COC(=O)C1=C(C)NC(=O)/C1=C\N(C)C	-43.6	105.3*	13.0	0.0	-11.6	8.4	7.5
CCOC(=O)Cn1c(=O)c(-c2cc(Br)ccc2N)nc2ccccc21	-35.4	82.2*	12.7	/	-3.0	108.3*	131.7*
Cc1cc(NC(=O)CSc2nnc(Cc3cccn3C)n2CCc2ccccc2)no1	-20.4	-4.6	1.8	-1.0	4.7	/	/
COc1cc(N)c(C(O)c2nccc3cc(OC)c(OC)cc23)cc1OC (configuration not stated)	/	3.5	/	/	/	/	/
COc1ccc(CCNC(=O)CC(NS(=O)(=O)c2ccc(NC(C)=O)cc2)C(C)C)cc1OC (configuration not stated)	7.4	2.0	21.5	-2.0	17.1	/	/
CCOC(=O)n1cc(C(=O)c2ccccc2O)cn1	/	7.0	/	/	/	/	/
COc1ccc(/C=N/NC(=O)c2nn(-c3ccccc3)c(=O)c3c(N)scc23)cc1	-36.1	41.0*	54.7*	-1.0	-2.1	12.1	1.5
CCN(CC)S(=O)(=O)c1cccc(N=NC2=C(O)CCCC2=O)c1	-20.7	5.1	33.6	-1.0	-9.6	/	/
Cc1ccc2c(c1)c1nc3ccccc3nc1n2C	/	76.1*	/	/	/	84.5*	135.7*
CCOC(=O)c1ccccc1NC(=O)N1CCn2c(C)ccc2C1CC (configuration not stated)	-59.7	62.9*	-2.6	0.0	-13.6	35.5*	38.7
COc1ccc(S(=O)(=O)C(C#N)c2nc3ccccc3nc2N2CCCCC2)cc1 (configuration not stated)	-51.1	79.1*	37.8	0.0	31.8	19.3	19.6
CCCCCCCNC(=O)c1cc(-c2ccncc2)nc2ccccc12	/	-0.7	/	/	/	/	/
Cc1ccc(CNC(=O)CC(C)S(=O)(=O)c2ccc3c(c2)NC(=O)CS3)o1 (configuration not stated)	/	85.6*	/	/	/	8.2	-8.6
CC(C)(C)OC(=O)N[C@H](Cc1ccccc1)C(=O)N1CCC(C(=O)O)CC1	-9.1	-0.9	-13.3	0.0	1.7	/	/
O=C1N=c2ccccc2=C1c1sc(=O)[nH]c1O	-22.3	11.9	12.4	/	9.5	/	/
O=C(O)c1cc(S(=O)(=O)N2CC=C(c3ccccc3)CC2)ccc1O	/	5.5	/	/	/	/	/
CCCNC(=O)c1cc2c3ccccc3n(C)c2s1	-13.8	4.6	-5.6	0.0	18.6	/	/
CC(C)(C)C(=O)[C@@H]1[C@@H]2C(=O)N(c3ccc4c(c3)OCCO4)C(=O)[C@@H]2C2c3ccccc3C=CN21 (some centres not stated)	-18.1	0.2	6.9	1.0	-7.3	/	/
CCCCC1=CC2=CC(=O)C(C)(OC(=O)CC)C(=O)C2=CO1 (configuration not stated)	/	31.7	/	/	/	/	/
SMILES	Mcl1-Bid inh	MCL1-BIM inh	Mcl1 Noxa PPI	Bim-Mcl-1	14-3-3 Bad PPI	BCLXL inh confirm	MCL1 inh confirm
Cc1ccnc(N2C(=O)c3cccc4c([N+](=O)[O-])ccc(c34)C2=O)c1	25.4	102.8*	/	0.0	18.6	82.0*	118.8*
Nc1ccc(O)c(-c2nc3ccccc3s2)c1	-64.6	60.6*	71.4*	-3.0	10.0	37.0*	38.2
COc1ccccc1/C=C1/C(=O)N(c2ccccc2)N=C1C	/	-9.8	/	/	/	/	/
O=C(O)c1cc(-c2ccco2)nc2ccc(Br)cc12	26.3	140.9*!	83.9*!	4.0	1.9	44.9*	88.5*
CC(=O)N1CCc2c(sc(NC(=O)c3ccc(S(=O)(=O)N(C)C)cc3)c2C#N)C1	/	40.6*	/	/	/	37.7*	38.8
Nc1c(C(=O)Nc2ccc(S(=O)(=O)N3CCCC3)cc2)sc2nc3ccc(OC(F)(F)F)cc3cc12	-38.0	48.4*	17.1	1.0	-16.3	35.5*	41.7*
COc1ccc(/C=C2\SC(=S)N(c3cccnc3)C2=O)cc1	-3.5	4.8	1.4	/	0.9	/	/
CCN(CC)CCCC(C)NC(=O)c1c(NC(=O)c2ccccc2)sc2c1CCCC2 (configuration not stated)	/	8.2	/	/	/	/	/
CCOC(=O)CSc1nc(C(C)C)nc2sc(C)c(C)c12	-7.2	6.2	-0.1	3.0	-6.3	/	/
COc1cccc(C(=O)N2CCN(C(=O)c3cccc(F)c3)CC2)c1	-19.0	85.1*	-26.8	0.0	9.2	0.4	0.3
O=C(c1ccco1)[C@@H]1[C@@H]2C(=O)N(c3ccccc3)C(=O)[C@@H]2C2c3ccccc3C=CN21 (some centres not stated)	/	79.3*	/	/	/	59.5*	77.2*
Cc1cc2nc3c(=O)[nH]c(=S)[nH]c3nc2cc1NC(=O)C(F)(F)F	/	+	/	/	/	184.8*	196.7*
CCC(=O)OC1(C)C(=O)C=C2C=C(CCCC(=O)OC)OC=C2C1=O (configuration not stated)	/	85.6*	/	/	/	41.3*	74.9*
O=C(C1=C(O)C(=O)N(c2nccs2)C1c1ccccc1)c1cc2ccccc2o1 (configuration not stated)	19.2	+	-3.3	/	53.0	177.3*	+
O=S(=O)(c1ccc(-c2ccon2)s1)N1CCCC1	-21.7	-5.9	-5.0	/	-7.0	/	/
NS(=O)(=O)c1cc(C(=O)NC2CCSc3ccccc32)ccc1Cl (configuration not stated)	/	79.1*	/	/	/	29.6	70.2*
COCCNC(=O)COc1ncnc2scc(-c3ccc(F)cc3)c12	-24.0	0.1	25.8	0.0	-2.8	/	/
O=C1CSC(c2ccc(Cl)cc2)N1c1cccnc1 (configuration not stated)	-10.3	4.7	12.7	/	-5.0	/	/
CCCCCc1ccc(-c2ccc(/C=C/C(=O)O)cc2)nc1	-10.0	6.7	11.0	0.0	0.4	/	/
Cc1[nH]c2ccccc2c1/C=N/NC(=O)c1cccc([N+](=O)[O-])c1	-11.7	-3.0	15.2	1.0	12.7	/	/
c1cc(CNc2ccc3c(c2)OCO3)ccn1	-51.0	85.4*	23.9	-4.0	1.8	64.3*	80.9*
O=C(O)c1cccc(N2C(=O)c3cc([N+](=O)[O-])cc4cc([N+](=O)[O-])cc(c34)C2=O)c1	/	46.9*	/	/	/	21.4	45.3*
COc1ccc(NC(=O)c2cc(S(=O)(=O)N3CCCC3)c[nH]2)cc1	/	107.6*	/	/	/	12.6	9.7
